Beta cell apopt = beta cell apoptosis inhibition; INS-1E cytokine-induced death, ATP luminescence, 48 h; percent of positive-control rescue, neutral wells zero; protection from apoptosis, % (test concentration not listed); 300,000 compounds, 0.8% hits; AID 435005;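 active = Every replicate reaches about 75%, or at least half do and their mean reaches it too, limit read from the data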;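 note: higher means more ATP so stronger rescue from cytokine killing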
Calb FLC = affects C. albicans growth with fluconazole. C. albicans CaCi-2 (fluconazole-resistant clinical isolate) + fluconazole, Alamar Blue growth, 48 h. growth inhibition, % (no concentration beside the values). 300,000 compounds, 0.57% hits. AID 1979;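 active = growth inhibition above about 58% in most replicates, limit read from the data, passing the limit was not always enough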;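 note: all wells also contain fluconazole at 8 µg/ml as a sub-toxic cotreatment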
CSC inhib = blocks cancer stem cells; cancer stem cell-like cells viability, luminescence; AID 2717; inhibition, % at 7.5 µM; 300,000 compounds, 1.1% hits; in the data active = inhibition above about 75%; tested in HMLE shEcad cells
Mdm2-MdmX inh = disrupts the human Mdm2-MdmX interaction; O15151+Q00987; SaOS-2 split-luciferase Mdm2/MdmX complementation, luminescence; inhibition, % at 8 µM; 330,000 compounds, 3% hits;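 active = inhibition of at least 50% at 8 µM in the primary screen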
PP5 inh = inhibitors of human protein phosphatase 5 (PP5); P53041; inhibition, % at 6.7 µM; 320,000 compounds, 0.18% hits; AID 1987; purified PP5c, OMFP substrate fluorescence;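 active = inhibition above the campaign's mean inhibition across all tested compounds plus 3 SD, cut at about 9.5% in these data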
Target sequence (P53041 whole entry, looked up): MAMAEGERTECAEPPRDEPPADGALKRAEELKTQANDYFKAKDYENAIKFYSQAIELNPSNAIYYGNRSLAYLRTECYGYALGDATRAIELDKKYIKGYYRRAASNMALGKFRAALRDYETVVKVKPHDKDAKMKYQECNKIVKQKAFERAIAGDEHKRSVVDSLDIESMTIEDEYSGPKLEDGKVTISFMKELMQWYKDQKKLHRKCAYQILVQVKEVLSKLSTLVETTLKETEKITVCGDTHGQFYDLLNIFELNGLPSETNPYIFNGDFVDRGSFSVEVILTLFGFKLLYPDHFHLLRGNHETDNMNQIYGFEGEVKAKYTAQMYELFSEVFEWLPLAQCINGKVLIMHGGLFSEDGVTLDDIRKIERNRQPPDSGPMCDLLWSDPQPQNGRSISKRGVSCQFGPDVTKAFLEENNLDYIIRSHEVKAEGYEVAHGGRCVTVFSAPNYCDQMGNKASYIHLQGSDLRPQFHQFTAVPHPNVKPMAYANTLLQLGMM
PP1 counter = blocks human PP1-alpha phosphatase, a PP5 counter-screen; P62136; purified PP1alpha, OMFP fluorescence; inhibition, % at 6.7 µM; 320,000 compounds, 0.9% hits;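 active = inhibition above the mean inhibition of all tested compounds plus 3 SD, computed separately for each screening campaign, cut at about 15% in these data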
A number is an active result. The list is not random: actives were taken first. Their share in the collection is about 4.9%.

`Cc1ccsc1/C=N/NS(=O)(=O)c1ccc([N+](=O)[O-])cc1` gave Beta cell apopt inactive, Calb FLC 101, CSC inhib inactive, Mdm2-MdmX inh inactive, PP5 inh inactive and PP1 counter inactive.
For OC(CNCCc1ccc(C(F)(F)F)cc1)COc1cccc2ccccc12 (configuration not stated) the results were Beta cell apopt inactive, Calb FLC inactive, CSC inhib 96, Mdm2-MdmX inh inactive, PP5 inh inactive and PP1 counter inactive.
COC/C=C/C1=CC2=CC(=O)C(C)(OC(=O)c3cnc4ccccc4n3)C(=O)C2=CN1C1CC1 (configuration not stated) was read as Beta cell apopt inactive, Calb FLC inactive, CSC inhib inactive, Mdm2-MdmX inh inactive, PP5 inh inactive and PP1 counter inactive.
Screening CC(c1ccccc1)N1CCn2c(nc3cc(NS(C)(=O)=O)ccc32)C1 (configuration not stated) returned Beta cell apopt inactive, Calb FLC 109, CSC inhib inactive, Mdm2-MdmX inh inactive, PP5 inh inactive and PP1 counter inactive.
For Cc1cc(O)c(-c2cc(C(=O)NCc3ccc4c(c3)OCO4)[nH]n2)cc1C the results were Beta cell apopt inactive, Calb FLC inactive, CSC inhib inactive, Mdm2-MdmX inh inactive, PP5 inh inactive and PP1 counter 16.
`COc1ccccc1CNc1ncnc2sccc12` gave Beta cell apopt 97, Calb FLC inactive, CSC inhib inactive, Mdm2-MdmX inh inactive, PP5 inh inactive and PP1 counter inactive.
Screening CCNC(=S)NNC(=O)c1cc(-c2ccc(OC)cc2)nc2ccccc12 returned Beta cell apopt inactive, Calb FLC 99, CSC inhib inactive, Mdm2-MdmX inh inactive, PP5 inh inactive and PP1 counter inactive.
`CCn1cc(/C=C(\NC(=O)c2ccccc2)C(=O)NCCCN2CCOCC2)c2ccccc21` gave Beta cell apopt inactive, Calb FLC inactive, CSC inhib inactive, Mdm2-MdmX inh inactive, PP5 inh inactive and PP1 counter inactive.
`O=C(N[C@@H]1CCC(=O)N(CC[C@H](Sc2ccccc2)c2ccccc2)CC1)OCc1ccccc1` gave Beta cell apopt inactive, Calb FLC inactive, CSC inhib inactive, Mdm2-MdmX inh inactive, PP5 inh inactive and PP1 counter inactive.
`Cc1cc(N/N=C/c2ccc(O)c(C)c2O)nc(-c2ccccc2O)n1` gave Beta cell apopt inactive, Calb FLC inactive, CSC inhib 113, PP5 inh inactive and PP1 counter inactive.
For COc1ccc2[nH]c3c(c2c1)CCNC3c1ccc([N+](=O)[O-])o1 (configuration not stated) the results were Beta cell apopt inactive, Calb FLC inactive, CSC inhib inactive, Mdm2-MdmX inh inactive, PP5 inh inactive and PP1 counter inactive.
Screening CCCCC(=O)Nc1ncc([N+](=O)[O-])s1 returned Beta cell apopt inactive, Calb FLC 83, CSC inhib inactive, Mdm2-MdmX inh inactive, PP5 inh inactive and PP1 counter inactive.
COc1ccccc1NC(=O)Cn1cnc2c(cnn2-c2ccccc2)c1=O was read as Calb FLC 91, CSC inhib inactive, Mdm2-MdmX inh inactive, PP5 inh inactive and PP1 counter inactive.
`O=C(NC(=S)Nc1cccc(Cl)c1N1CCCCC1)c1cccs1` gave Beta cell apopt inactive, Calb FLC inactive, CSC inhib 99, Mdm2-MdmX inh inactive, PP5 inh inactive and PP1 counter inactive.
COc1cc2nc(SCc3ccc(C(F)(F)F)cc3)n(Cc3cccs3)c(=N)c2cc1OC was read as Beta cell apopt inactive, Calb FLC inactive, CSC inhib inactive, Mdm2-MdmX inh inactive, PP5 inh inactive and PP1 counter inactive.
Screening Cc1cc(C2=NNC(=Nc3ccccc3)SC2)c(C)n1C returned Beta cell apopt inactive, Calb FLC inactive, CSC inhib inactive, Mdm2-MdmX inh inactive, PP5 inh inactive and PP1 counter 16.
Screening CCCCCN=Cc1c(C)[nH]n(-c2nc3ccccc3s2)c1=O returned Beta cell apopt 90, Calb FLC inactive, CSC inhib inactive, Mdm2-MdmX inh inactive, PP5 inh inactive and PP1 counter inactive.
Screening Cc1ccc(S(=O)(=O)Nc2cc(C)cn(Cc3ccc(F)cc3)c2=O)cc1 returned Beta cell apopt inactive, Calb FLC inactive, CSC inhib inactive, Mdm2-MdmX inh inactive, PP5 inh inactive and PP1 counter inactive.
For COc1ccccc1COCC(O)CNCCc1ccc(C(F)(F)F)cc1 (configuration not stated) the results were Beta cell apopt inactive, Calb FLC inactive, CSC inhib inactive, Mdm2-MdmX inh inactive, PP5 inh inactive and PP1 counter inactive.
For O=C(Nc1nc(-c2cccs2)cs1)c1ccc([N+](=O)[O-])o1 the results were Beta cell apopt inactive, CSC inhib 90, Mdm2-MdmX inh inactive, PP5 inh inactive and PP1 counter inactive.
For COC(=O)C1=NN(C(=O)c2ccc(Cl)cc2)C(O)(c2ccccc2)C1 (configuration not stated) the results were Beta cell apopt inactive, Calb FLC 59.5, CSC inhib inactive, Mdm2-MdmX inh inactive, PP5 inh inactive and PP1 counter inactive.
Screening O=C(O)c1cc(-c2ccccc2Cl)n(-c2ccccc2)n1 returned Beta cell apopt inactive, Calb FLC inactive, CSC inhib inactive, Mdm2-MdmX inh inactive, PP5 inh inactive and PP1 counter inactive.
For O=C(NNC(=O)c1ccc(Br)cc1)c1ccncc1 the results were Beta cell apopt inactive, Calb FLC inactive, CSC inhib inactive, Mdm2-MdmX inh inactive, PP5 inh inactive and PP1 counter inactive.
`Cc1ccc2c(c1)nnn2C1CCN(S(=O)(=O)c2ccc(C(=O)O)cc2)CC1` gave Beta cell apopt inactive, Calb FLC inactive, CSC inhib inactive, Mdm2-MdmX inh inactive, PP5 inh inactive and PP1 counter inactive.
O=S(=O)(Cc1ccccc1)N1CCc2ccccc21 was read as Beta cell apopt inactive, Calb FLC 100, CSC inhib inactive, Mdm2-MdmX inh inactive, PP5 inh inactive and PP1 counter inactive.
N=c1c2c(ncn1CCN1CCOCC1)Oc1cc(O)ccc1C2c1ccccc1 (configuration not stated) was read as Beta cell apopt inactive, Calb FLC inactive, CSC inhib inactive, Mdm2-MdmX inh inactive, PP5 inh inactive and PP1 counter inactive.
`CCOc1ccc(NC(=O)c2c[nH]n3c(=O)cc(C4CCN(C(=O)OC(C)(C)C)CC4)nc23)cc1` gave Beta cell apopt inactive, Calb FLC inactive, CSC inhib inactive, Mdm2-MdmX inh inactive, PP5 inh inactive and PP1 counter 16.
CSc1nc2sc3c(c2c(=O)n1CC(C)C)CC(C)(C)OC3 was read as Beta cell apopt inactive, Calb FLC inactive, CSC inhib 75, Mdm2-MdmX inh inactive, PP5 inh inactive and PP1 counter inactive.
Screening COc1ccc(-c2oc(=O)c3cc(OC)c(OC)cc3c2-c2ccc3c(c2)OCO3)cc1 returned Beta cell apopt inactive, CSC inhib inactive and Mdm2-MdmX inh inactive.
`Cc1ccc(S(=O)(=O)NCc2ccccc2)cc1C(=O)NCc1ccccn1` gave Beta cell apopt inactive, Calb FLC inactive, Mdm2-MdmX inh inactive, PP5 inh inactive and PP1 counter inactive.
